From PubChem BioAssay (NCATS) come the findings set out here.

Where “and” joins values, the source holds several entries; their conditions need not be identical. Identical values can stand only once. Records with an inconclusive call do not appear. Unmarked numbers belong to inactive results. Calls of active or inactive are those of the source. Calls come from the whole dose curve; as a rule, active = well fitted curve in the direction sought with a large enough effect; inconclusive = small, poorly fitted or top-dose-only effect, or another doubt; inactive = no such curve, though single readings can be large; an effect the other way counts as inactive or inconclusive.

In test [1] the test system is CRL-7250. Nature of the test: Cytotoxic Profiling of Annotated Libraries Using Quantitative High-Throughput Screening (AID 1296008). For max response: % is set by controls: 0 for no effect and ±100 for the full control effect. Note: nearly all actives have a fitted effect of over 60% in size. The conditions noted are these: Five cell lines viability, CellTiter-Glo ATP luminescence, 48-72 h; max response: hits give low values. The method in brief: (§1)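 Cytotoxicity was measured as CellTiter-Glo ATP luminescence, read after 10 min at room temperature. Compound treatment of the cells lasted 48 or 72 hr at 37 degrees Celsius in a qHTS format.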

Test [2] deals with HEK293. The test is described as above. The conditions noted are these: Five cell lines viability, CellTiter-Glo ATP luminescence, 48-72 h; max response: hits give low values. In outline: as §1
Test [3] has as its system HaCat. The description is as above. As to conditions: Five cell lines viability, CellTiter-Glo ATP luminescence, 48-72 h; max response: hits give low values. The method in brief:
as §1

The test system of test [4] is KB-3-1. Described as above. The conditions noted are these: Five cell lines viability, CellTiter-Glo ATP luminescence, 48-72 h; max response: hits give low values. In outline:
as §1

Test [5] deals with NIH3T3. Described as above. The conditions noted are these: Five cell lines viability, CellTiter-Glo ATP luminescence, 48-72 h; max response: hits give low values. The method in brief: as §1
The subject of test [6] is HACAT. Nature of the test: qHTS assay to identify novel small-molecules to repurpose for Merkel cell carcinoma treatment (AID 1296009). Note: nearly all actives have a fitted effect of over 60% in size. As to conditions: MCC and control cell lines, CellTiter-Glo viability, 72 h. In outline:
(§2)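 After compound transfer in DMSO, plates were kept 72 hr at 37 degree celsius. Luminescent ATP signal from CellTiter-Glo served as viability measure, normalized against DMSO and no-cell controls.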

Test [7] deals with MCC-13. The description is as above. As to conditions: MCC and control cell lines, CellTiter-Glo viability, 72 h; series mostly up to 46 µM. The method in brief:
as §2

Test [8] has as its system MCC-26. The description is as above. The conditions noted are these: MCC and control cell lines, CellTiter-Glo viability, 72 h; series mostly up to 46 µM. The method in brief: as §2
Test [9] concerns MKL-1. Described as above. As to conditions: MCC and control cell lines, CellTiter-Glo viability, 72 h; series mostly up to 46 µM. In outline: as §2
Test [10] deals with UISO. The description is as above. The conditions noted are these: MCC and control cell lines, CellTiter-Glo viability, 72 h; series mostly up to 46 µM. In outline:
as §2

In test [11] the test system is WaGa. The description is as above. The conditions noted are these: MCC and control cell lines, CellTiter-Glo viability, 72 h; series mostly up to 46 µM. In outline: as §2
In test [12] the test system is C33A. The experiment in a line: Primary qHTS to identify gynecologic anti-cancer compounds using libraries of approved drugs and bioactive compounds (AID 1345084). Note: % is set by controls: 0 for no effect and ±100 for the full control effect; nearly all actives have a fitted effect of over 55% in size. The conditions noted are these: Gynecologic cancer cell panel viability, ATPlite luminescence, 48 h; series mostly up to 57.5 µM. In outline: (§3)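 ATP-based viability (ATPlite), 1,000 cells/well, 16 h pre-incubation, 48 h compound at 37 C, 5% CO2, 15 min RT before read.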

Test [13] concerns CAOV3. The test is described as above. As to conditions: Gynecologic cancer cell panel viability, ATPlite luminescence, 48 h; series mostly up to 57.5 µM. In outline: as §3
Test [14] relates to CASKI. The description is as above. As to conditions: Gynecologic cancer cell panel viability, ATPlite luminescence, 48 h; series mostly up to 57.5 µM. The method in brief:
as §3

For test [15], the system named is Es-2. Described as above. As to conditions: Gynecologic cancer cell panel viability, ATPlite luminescence, 48 h; series mostly up to 57.5 µM. The method in brief: as §3
The subject of test [16] is HeLa. The description is as above. As to conditions: Gynecologic cancer cell panel viability, ATPlite luminescence, 48 h; series mostly up to 57.5 µM. The method in brief:
as §3

The test system of test [17] is MKL-2. Nature of the test: qHTS assay to identify novel small-molecules to repurpose for Merkel cell carcinoma treatment (AID 1296009). Note: nearly all actives have a fitted effect of over 60% in size. As to conditions: MCC and control cell lines, CellTiter-Glo viability, 72 h; series mostly up to 46 µM. In outline: as §2
The test system of test [18] is NIH3T3. Described as above. As to conditions: MCC and control cell lines, CellTiter-Glo viability, 72 h; at 44.8 µM (top of the series) unless noted. In outline:
as §2

Test [19] concerns HEK293T. The test is described as above. As to conditions: MCC and control cell lines, CellTiter-Glo viability, 72 h; at 44.8 µM (top of the series) unless noted. The method in brief: as §2
Test [20] deals with W2. Nature of the test: qHTS profiling for inhibitors of Plasmodium falciparum proliferation (AID 504749). Note: potency is the fitted concentration of half-maximal effect; nearly all actives have a fitted effect of over 60% in size. As to conditions: P. falciparum in erythrocytes, SYBR Green DNA, 72 h; series mostly up to 28.7 µM. In outline: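 Three-day growth assay of blood-stage parasites in erythrocytes (0.3% parasitemia, 2.5% hematocrit) at 37 C, 5% CO2, quantified by SYBR Green DNA staining after overnight detergent lysis.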

[21] abbreviates: at 44.8 µM (top of the series) unless noted.

As for `NNC(=O)c1ccncc1`, the max response in test [1] is 4.6%; in [2], 3.4% and -0.464%; in [4], -14.7% and 6.97%; in test [5], 1.44%. Further, the molecule was called inactive in [1], in test [3] and in test [6] (setting [21]). The Potency result in test [7], in test [8], in [9], in test [10], in test [11] and in [12] was “inactive” throughout. The Potency entry in test [13], in test [14], in test [15] and in test [16] was “inactive” each time.
As to `CC(=O)[C@H]1CC[C@H]2[C@@H]3CC=C4C[C@@H](O)CC[C@]4(C)[C@H]3CC[C@]12C`, the max response was 3.91% in test [1]; -4.16% and 0.472% in test [2]; 2.2% in test [3]; -0.265% and 8.01% in test [4]; 0.775% in test [5]. Further, the result in test [1], in test [3], in test [5], in [6] (setting [21]) and in test [18] was inactive. Further, the Potency entry in [7], in test [8], in [9], in test [17], in test [10] and in [11] was “inactive” in each case. Also, the Potency entry in test [12], in test [13], in test [14] and in test [15] was “inactive” throughout.
For `CNS(=O)(=O)Cc1ccc2[nH]cc(CCN(C)C)c2c1`, the max response is -6.22% in [1]; 2.84% in test [2]; -7.88% and 1.69% in test [4]; -1.5% in [5]. The call in test [1], in [2], in test [3], in test [5], in test [6] (setting [21]) and in test [19] was inactive. Further, the molecule was called inactive in [18]. The Potency result in test [7], in test [8], in [9], in test [17], in [10] and in test [11] was “inactive” in each case. Also, the Potency result in test [12], in [13], in test [14], in [15] and in test [16] was “inactive” each time.
`CN1CCN(c2c(F)cc3c(=O)c(C(=O)O)cn4c3c2OCN4C)CC1`: the max response in test [1] is -0.174%; in [2] it was -2.04%; in test [4] it was -7.62%; in test [5] it was 2.5% and 4.99%. For the same molecule, the result in test [1], in test [2], in [3], in [4], in test [6] (at 17.4 µM (top of the series)) and in test [6] (at 44.8 µM (top of the series)) was inactive. The outcome in [19] was “inactive [at 17.4 µM]”. Also, the Potency entry in test [7], in [8], in [9], in test [17], in test [10] and in test [11] was “inactive” each time. Moreover, the Potency entry in [12], in test [13], in test [14], in test [15] and in [16] was “inactive” each time.
As for `CC(C)(Sc1cc(C(C)(C)C)c(O)c(C(C)(C)C)c1)Sc1cc(C(C)(C)C)c(O)c(C(C)(C)C)c1`, the Potency in test [20] is 4.05 µM (active). Further, the max response in test [1] is -4.36%; in test [2], 2.23%; in test [3], 0.994%; in [4] it was -10.8% and 4.75%; in [5], 1.18%. Besides, the outcome in test [1], in test [2], in test [3], in [5], in test [6] (setting [21]) and in test [19] was inactive. In test [18], the call was inactive. Moreover, the Potency result in test [7], in test [8], in [9], in [17], in test [10] and in test [11] was “inactive” throughout. The Potency entry in test [12], in [13], in test [14], in test [15] and in test [16] was “inactive” throughout.
